# Results taken from PubChem BioAssay (EPA / NIEHS).
# Several values for one entry are separate records, joined by “and”; a condition that tells them apart may be missing. Equal entries are not always repeated. Inconclusive results are not listed. Some compounds were tested as several samples or in several runs, with calls that do not always agree. Activity calls are given as the source filed them. Rule for the calls, unless noted: active = hit-call score of the fitted dose curve at least 0.9, where 1 is the maximum; inactive = score below 0.9.
# What was measured:
# [1] = biological target: Nuclear respiratory factor 1 (Homo sapiens) (UniProt Q16656); experiment: ATG_NRF1_CIS: Attagene CIS-FACTORIAL HepG2 Assay for human Nuclear Respiratory Factor 1 (NRF1) Orphan Gene (AID 2282987); conditions: HepG2 NRF1 cis-element reporter, Attagene multiplex; actives raise or lower the signal
# Chain of Nuclear respiratory factor 1 (Homo sapiens) (Q16656 whole entry, looked up): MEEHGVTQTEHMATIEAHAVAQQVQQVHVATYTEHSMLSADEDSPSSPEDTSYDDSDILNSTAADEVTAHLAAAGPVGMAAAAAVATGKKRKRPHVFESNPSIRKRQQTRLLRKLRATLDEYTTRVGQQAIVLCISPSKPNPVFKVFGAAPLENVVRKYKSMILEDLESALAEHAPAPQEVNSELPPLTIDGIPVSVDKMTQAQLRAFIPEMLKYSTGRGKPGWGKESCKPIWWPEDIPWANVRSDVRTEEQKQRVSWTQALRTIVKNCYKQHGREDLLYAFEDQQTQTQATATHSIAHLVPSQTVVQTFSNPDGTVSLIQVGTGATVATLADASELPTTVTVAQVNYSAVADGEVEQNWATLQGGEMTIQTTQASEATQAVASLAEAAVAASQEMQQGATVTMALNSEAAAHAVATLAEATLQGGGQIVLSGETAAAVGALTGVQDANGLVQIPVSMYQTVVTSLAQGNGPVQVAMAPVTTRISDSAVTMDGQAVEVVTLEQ
# Outline: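 Endogenous NRF1-driven reporter transcription in transfected HepG2 cells after 24 h treatment. Readout: RT-PCR products, 6-FAM labelled and resolved by capillary electrophoresis; changes fitted both directions relative to DMSO.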
# [2] = ATG_NFI_CIS: Attagene CIS-FACTORIAL HepG2 Assay for human Nuclear Factor I (NFI) (AID 2282989); conditions: HepG2 cis-regulatory reporter, NFI response element transcription; actives raise or lower the signal
# Outline: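 Multiplexed cis-reporter system in human HepG2 cells reports native TF activity as reporter mRNA induction 24 h post-dose. Fragments labelled with 6-FAM, HpaI-digested and resolved by capillary electrophoresis; activity fitted both directions versus DMSO.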
# [3] = biological target: Myc proto-oncogene protein (Homo sapiens) (UniProt P01106); experiment: ATG_Myc_CIS: Attagene CIS-FACTORIAL HepG2 Assay for human Myelocytomatosis (Myc) Proto-Oncogene Transcription Factor (AID 2282990); conditions: HepG2, Attagene cis-reporter transcription factor activity; actives raise or lower the signal
# Chain of Myc proto-oncogene protein (Homo sapiens) (P01106 whole entry, looked up): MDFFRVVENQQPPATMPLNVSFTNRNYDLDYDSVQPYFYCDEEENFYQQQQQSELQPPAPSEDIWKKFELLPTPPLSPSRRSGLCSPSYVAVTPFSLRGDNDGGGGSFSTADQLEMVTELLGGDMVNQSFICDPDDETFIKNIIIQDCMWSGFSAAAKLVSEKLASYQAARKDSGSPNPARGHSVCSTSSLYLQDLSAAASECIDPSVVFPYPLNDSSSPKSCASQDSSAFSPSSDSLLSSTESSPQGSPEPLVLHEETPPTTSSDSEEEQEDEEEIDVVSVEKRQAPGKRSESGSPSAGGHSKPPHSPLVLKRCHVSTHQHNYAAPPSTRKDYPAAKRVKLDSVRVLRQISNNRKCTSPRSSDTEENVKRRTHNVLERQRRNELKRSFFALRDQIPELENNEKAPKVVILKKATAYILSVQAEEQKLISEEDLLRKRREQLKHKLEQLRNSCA
# Outline: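 HepG2, transient MRTU transfection (cis promoters, endogenous TFs); 24 h dosing; TriZol RNA → oligo(dT) RT → PCR → 6-FAM primer extension → HpaI cut → CE. Bidirectional fit vs DMSO.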
# [4] = ATG_NF_kB_CIS: Attagene CIS-FACTORIAL HepG2 Assay for human Nuclear Factor Kappa B (NF-kB) (AID 2282991); conditions: HepG2 Attagene cis-factorial NF-kB reporter mRNA; actives raise or lower the signal
# Outline: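 Readout is reporter transcript level, gain or loss versus DMSO, measured 24 h post-dose via RT-PCR, fluorescent labelling and capillary electrophoresis. Human HepG2 liver cells carried transiently transfected CIS reporter constructs reflecting endogenous factors.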
# [5] = ATG_NRF2_ARE_CIS: Attagene CIS-FACTORIAL HepG2 Assay for human Nuclear Factor Erythroid 2 Related Factor 2 (NFR2) response to Antioxidant Response Elements (ARE) (AID 2282992); conditions: HepG2 Attagene ARE/NRF2 reporter, transcription factor activity; actives raise or lower the signal
# Outline: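 Endogenous transcription factor activity read out as reporter transcript levels (RT-PCR plus capillary electrophoresis, fluorescence) in transiently transfected HepG2 cells. Measured at 24 h after dosing; gain or loss of signal fitted versus DMSO.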
# [6] = ATG_Oct_MLP_CIS: Attagene CIS-FACTORIAL HepG2 Assay for human Octamer-Binding Transcription Factor (Oct) (AID 2282993); conditions: HepG2 Attagene cis-factorial Oct reporter, mRNA; actives raise or lower the signal
# Outline: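 After 24 h compound exposure, transfected HepG2 cells were lysed for total RNA; reporter-specific cDNA was PCR-amplified, fluorescently labelled and sized by capillary electrophoresis. Bidirectional curve fitting used DMSO as baseline.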
# [7] = BSK_3C_TissueFactor: BioMAP Diversity Plus: 3C Assay for Tissue Factor Biomarker Activity (AID 2282997); conditions: BioMAP 3C HUVEC, tissue factor biomarker readout; actives raise or lower the signal
# Outline: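 In this endothelial system, HUVEC are treated for 24 h and Tissue Factor is assessed by ELISA, normalised to DMSO.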
# [8] = BSK_3C_uPAR: BioMAP Diversity Plus: 3C Assay for Urokinase-type plasminogen activator receptor (uPAR) Biomarker Activity (AID 2282998); conditions: BioMAP 3C HUVEC, uPAR biomarker ELISA; actives raise or lower the signal
# Outline: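 Values derive from bidirectional curve fitting relative to DMSO, which served as baseline of activity. uPAR was measured by ELISA in human umbilical vein endothelial primary cultures 24 h after compound addition.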
# [9] = BSK_3C_VCAM1: BioMAP Diversity Plus: 3C Assay for Vascular cell adhesion molecule 1 (VCAM1) Biomarker Activity (AID 2282999); conditions: BioMAP 3C HUVEC, VCAM1 ELISA, cytokine-stimulated; actives raise or lower the signal
# Outline: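 Activity fitted in both directions relative to DMSO, with ELISA measurement of the surface marker on primary HUVEC (3C) at 24 h post-treatment; parallel SRB staining (0.1% SRB, TCA-fixed, 560 nm) flagged overt cytotoxicity.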
# [10] = BSK_4H_Eotaxin3: BioMAP Diversity Plus: 4H Assay for Eotaxin 3 Biomarker Activity (AID 2283000); conditions: primary human endothelial cells (HUVEC); actives raise or lower the signal;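 for outcome: CCL26 protein level quantified by ELISA in parallel with SRB cytotoxicity check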
# Outline: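 ELISA quantitation of CCL26 (Eotaxin-3) protein from chemically dosed human vascular endothelial cells at 24 h; increases and decreases both scored relative to DMSO-treated baseline.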
# [11] = read-out: Intercellular Adhesion Molecule 1 (ICAM1), ICAM1 (gene 3383); experiment: BSK_3C_ICAM1: BioMAP Diversity Plus: 3C Assay for Intercellular Adhesion Molecule 1 (ICAM1) Biomarker Activity (AID 2283003); conditions: primary human endothelial cells (HUVEC); actives raise or lower the signal
# Outline: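 Using DMSO as baseline, bidirectional curve fitting was applied to ICAM-1 ELISA signals from HUVEC in the 3C system, measured 24 h after compound addition.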
# [12] = biological target: human Retinoic Acid Receptor beta (RARb), RARB (gene 5915) (UniProt P10826); experiment: ATG_RARb_TRANS: Attagene TRANS-FACTORIAL HepG2 Assay for human Retinoic Acid Receptor beta (AID 2283004; active = hit-call score of the fitted dose curve at least 0.9, where 1 is the maximum)
# Chain of human Retinoic Acid Receptor beta (RARb), RARB (gene 5915) (P10826 whole entry, looked up, the tested form may be a part): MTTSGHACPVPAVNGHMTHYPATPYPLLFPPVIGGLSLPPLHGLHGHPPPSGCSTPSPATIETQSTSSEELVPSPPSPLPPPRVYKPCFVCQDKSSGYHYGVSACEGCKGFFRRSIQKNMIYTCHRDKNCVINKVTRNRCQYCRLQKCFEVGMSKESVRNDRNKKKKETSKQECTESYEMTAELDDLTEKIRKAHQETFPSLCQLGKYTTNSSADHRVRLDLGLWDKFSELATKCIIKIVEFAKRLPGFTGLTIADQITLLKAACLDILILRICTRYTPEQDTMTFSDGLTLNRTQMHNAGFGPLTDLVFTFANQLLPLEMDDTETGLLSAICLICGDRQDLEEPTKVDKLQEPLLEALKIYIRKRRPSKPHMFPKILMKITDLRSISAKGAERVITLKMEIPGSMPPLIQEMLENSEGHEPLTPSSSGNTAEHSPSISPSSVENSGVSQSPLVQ
# Outline: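 Fluorescent capillary-electrophoresis detection of GAL4-UAS reporter mRNA defines the endpoint, with induction over DMSO-treated wells scored as activity. Transiently transfected human hepatoma HepG2 cells expressing exogenous NR–Gal4 proteins are exposed to test chemicals for 24 h.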
# [13] = biological target: Retinoic acid receptor alpha (Homo sapiens) (UniProt P10276); experiment: ATG_RARa_TRANS: Attagene TRANS-FACTORIAL HepG2 Assay for human Retinoic Acid Receptor alpha (RARa) (AID 2283005; active = hit-call score of the fitted dose curve at least 0.9, where 1 is the maximum;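 for AC50: potency for increased reporter signal meaning RARa activation over DMSO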)
# Chain of Retinoic acid receptor alpha (Homo sapiens) (P10276 whole entry, looked up, the tested form may be a part): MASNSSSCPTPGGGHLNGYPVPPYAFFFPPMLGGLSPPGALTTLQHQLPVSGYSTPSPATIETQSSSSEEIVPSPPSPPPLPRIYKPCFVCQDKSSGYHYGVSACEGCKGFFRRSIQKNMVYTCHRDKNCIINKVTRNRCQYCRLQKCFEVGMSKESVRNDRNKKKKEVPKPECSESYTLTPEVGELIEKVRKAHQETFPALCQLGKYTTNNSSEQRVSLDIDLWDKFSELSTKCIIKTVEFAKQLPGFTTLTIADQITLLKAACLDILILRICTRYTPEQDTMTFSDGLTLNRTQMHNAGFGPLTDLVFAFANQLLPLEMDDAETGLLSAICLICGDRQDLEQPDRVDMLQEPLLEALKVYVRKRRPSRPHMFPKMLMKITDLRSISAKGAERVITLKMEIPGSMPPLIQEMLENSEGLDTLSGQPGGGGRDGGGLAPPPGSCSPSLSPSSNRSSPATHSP
# Outline: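 Reporter transcripts, measured by RT-PCR with fluorescent labeling and capillary electrophoresis after 24 h dosing, reflect activity of an exogenous human RARa–GAL4 fusion in transiently transfected HepG2. Fitted for increase relative to DMSO.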
# [14] = BSK_3C_Proliferation: Cell Proliferation Assessment in the BioMAP Diversity Plus: 3C Assay (AID 2283006); conditions: primary human endothelial cells (HUVEC);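 for AC50: potency may reflect either rise or fall in cell number versus DMSO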
# Outline: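 Measured here: sulforhodamine B (0.1%) staining of TCA-fixed sub-confluent umbilical vein endothelial cultures 48 h post-dosing, absorbance 560 nm. DMSO served as negative control and baseline; both signal gain and loss were modelled.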
# [15] = biological target: Peroxisome proliferator-activated receptor gamma (Homo sapiens) (UniProt P37231); experiment: ATG_PPARg_TRANS: Attagene TRANS-FACTORIAL HepG2 Assay for human Peroxisome Proliferator-activated Receptor-gamma (PPARg) (AID 2283007; active = hit-call score of the fitted dose curve at least 0.9, where 1 is the maximum)
# Chain of Peroxisome proliferator-activated receptor gamma (Homo sapiens) (P37231 whole entry, looked up, the tested form may be a part): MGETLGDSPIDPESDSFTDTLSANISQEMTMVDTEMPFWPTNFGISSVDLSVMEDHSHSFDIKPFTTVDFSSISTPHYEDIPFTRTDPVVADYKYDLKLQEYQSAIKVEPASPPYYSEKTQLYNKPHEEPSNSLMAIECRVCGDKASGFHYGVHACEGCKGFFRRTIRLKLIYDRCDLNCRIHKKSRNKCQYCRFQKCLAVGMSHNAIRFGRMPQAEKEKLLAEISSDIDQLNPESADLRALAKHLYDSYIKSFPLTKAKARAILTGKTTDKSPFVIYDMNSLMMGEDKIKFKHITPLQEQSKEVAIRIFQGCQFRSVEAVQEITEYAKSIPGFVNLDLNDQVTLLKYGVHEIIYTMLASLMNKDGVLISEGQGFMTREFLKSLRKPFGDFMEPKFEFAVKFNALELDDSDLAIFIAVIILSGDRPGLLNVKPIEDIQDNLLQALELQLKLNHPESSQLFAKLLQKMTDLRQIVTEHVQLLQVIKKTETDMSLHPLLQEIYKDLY
# Outline: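 After 24 h of chemical exposure, transfected HepG2 cells carrying PPARγ-Gal4 chimera reporter constructs are lysed for RNA. Reporter transcripts are measured by RT-PCR and capillary electrophoresis with fluorescent labelling, and gain of signal is fitted versus DMSO.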
# [16] = biological target: Nuclear receptor subfamily 1 group I member 2 (Homo sapiens) (UniProt O75469); experiment: ATG_PXR_TRANS: Attagene TRANS-FACTORIAL HepG2 Assay for human Pregnane X Receptor (PXR) (AID 2283008; active = hit-call score of the fitted dose curve at least 0.9, where 1 is the maximum)
# Chain of Nuclear receptor subfamily 1 group I member 2 (Homo sapiens) (O75469 whole entry, looked up, the tested form may be a part): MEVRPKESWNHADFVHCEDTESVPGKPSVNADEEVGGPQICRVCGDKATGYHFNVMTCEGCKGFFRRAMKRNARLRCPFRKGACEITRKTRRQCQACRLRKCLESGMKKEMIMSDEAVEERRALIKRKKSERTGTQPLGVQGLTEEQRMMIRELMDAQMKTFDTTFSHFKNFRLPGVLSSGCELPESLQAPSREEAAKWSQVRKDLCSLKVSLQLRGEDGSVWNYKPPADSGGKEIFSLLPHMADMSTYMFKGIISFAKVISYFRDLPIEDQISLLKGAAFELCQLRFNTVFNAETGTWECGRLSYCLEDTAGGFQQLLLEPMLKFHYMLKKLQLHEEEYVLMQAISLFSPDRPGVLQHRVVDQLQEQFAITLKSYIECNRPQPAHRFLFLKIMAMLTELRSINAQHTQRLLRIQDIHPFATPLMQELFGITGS
# Outline: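 Transactivation by exogenous PXR–GAL4 fusion measured as reporter transcript induction after 24 h compound treatment of transfected human HepG2 cells. Read-out via RT-PCR and capillary electrophoresis of labelled fragments, fitted upward relative to DMSO.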
# [17] = biological target: human Retinoic Acid Receptor gamma (RARg), RARG (gene 5916) (UniProt P13631); experiment: ATG_RARg_TRANS: Attagene TRANS-FACTORIAL HepG2 Assay for human Retinoic Acid Receptor gamma (RARg) (AID 2283009; active = hit-call score of the fitted dose curve at least 0.9, where 1 is the maximum;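 for AC50: AC50 is for reporter induction above DMSO meaning RARg activation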)
# Chain of human Retinoic Acid Receptor gamma (RARg), RARG (gene 5916) (P13631 whole entry, looked up, the tested form may be a part): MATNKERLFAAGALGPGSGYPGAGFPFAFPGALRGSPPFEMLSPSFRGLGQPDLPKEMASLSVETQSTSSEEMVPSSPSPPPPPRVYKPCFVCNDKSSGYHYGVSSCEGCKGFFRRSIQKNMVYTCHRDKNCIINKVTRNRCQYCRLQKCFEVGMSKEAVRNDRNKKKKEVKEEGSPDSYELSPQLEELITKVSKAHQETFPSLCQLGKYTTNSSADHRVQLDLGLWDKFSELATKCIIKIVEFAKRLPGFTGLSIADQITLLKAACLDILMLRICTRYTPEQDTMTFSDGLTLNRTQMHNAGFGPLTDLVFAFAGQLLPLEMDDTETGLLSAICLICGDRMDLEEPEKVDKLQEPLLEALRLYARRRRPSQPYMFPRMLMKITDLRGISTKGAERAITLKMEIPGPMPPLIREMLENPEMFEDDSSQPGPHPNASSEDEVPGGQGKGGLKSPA
# Outline: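 Gain-of-signal relative to DMSO is reported from fluorescent capillary electrophoresis of RT-PCR reporter products. These came from HepG2 cells expressing transfected RARg-GAL4 chimeras with UAS reporters, harvested 24 h after dosing.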
# [18] = biological target: human RAR-related Orphan Receptor gamma (RORg), RORC (gene 6097) (UniProt P51449); experiment: ATG_RORg_TRANS: Attagene TRANS-FACTORIAL HepG2 Assay for human RAR-related Orphan Receptor gamma (RORg) (AID 2283011; active = hit-call score of the fitted dose curve at least 0.9, where 1 is the maximum)
# Chain of human RAR-related Orphan Receptor gamma (RORg), RORC (gene 6097) (P51449 whole entry, looked up, the tested form may be a part): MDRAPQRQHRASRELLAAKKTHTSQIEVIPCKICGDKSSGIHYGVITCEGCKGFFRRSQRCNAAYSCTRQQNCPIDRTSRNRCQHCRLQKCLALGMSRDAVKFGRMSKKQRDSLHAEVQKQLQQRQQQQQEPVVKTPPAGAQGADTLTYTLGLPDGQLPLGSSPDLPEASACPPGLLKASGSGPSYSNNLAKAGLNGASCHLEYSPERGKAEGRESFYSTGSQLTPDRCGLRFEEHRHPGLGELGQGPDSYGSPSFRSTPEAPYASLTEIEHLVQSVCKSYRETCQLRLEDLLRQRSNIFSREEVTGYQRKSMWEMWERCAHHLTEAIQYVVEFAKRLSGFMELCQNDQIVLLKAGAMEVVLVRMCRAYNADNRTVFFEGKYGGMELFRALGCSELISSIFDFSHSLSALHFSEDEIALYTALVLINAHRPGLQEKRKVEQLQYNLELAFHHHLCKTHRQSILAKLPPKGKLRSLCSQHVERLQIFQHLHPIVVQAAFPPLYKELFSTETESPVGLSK
# Outline: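 Chimeric RORg-Gal4 transactivation in transfected HepG2; 24 h exposure; RT-PCR/capillary electrophoresis readout of reporter mRNA, DMSO baseline.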
# [19] = biological target: human RAR-related Orphan Receptor beta (RORb), RORB (gene 6096) (UniProt Q92753); experiment: ATG_RORb_TRANS: Attagene TRANS-FACTORIAL HepG2 Assay for human RAR-related Orphan Receptor beta (RORb) (AID 2283010; active = hit-call score of the fitted dose curve at least 0.9, where 1 is the maximum)
# Chain of human RAR-related Orphan Receptor beta (RORb), RORB (gene 6096) (Q92753 whole entry, looked up, the tested form may be a part): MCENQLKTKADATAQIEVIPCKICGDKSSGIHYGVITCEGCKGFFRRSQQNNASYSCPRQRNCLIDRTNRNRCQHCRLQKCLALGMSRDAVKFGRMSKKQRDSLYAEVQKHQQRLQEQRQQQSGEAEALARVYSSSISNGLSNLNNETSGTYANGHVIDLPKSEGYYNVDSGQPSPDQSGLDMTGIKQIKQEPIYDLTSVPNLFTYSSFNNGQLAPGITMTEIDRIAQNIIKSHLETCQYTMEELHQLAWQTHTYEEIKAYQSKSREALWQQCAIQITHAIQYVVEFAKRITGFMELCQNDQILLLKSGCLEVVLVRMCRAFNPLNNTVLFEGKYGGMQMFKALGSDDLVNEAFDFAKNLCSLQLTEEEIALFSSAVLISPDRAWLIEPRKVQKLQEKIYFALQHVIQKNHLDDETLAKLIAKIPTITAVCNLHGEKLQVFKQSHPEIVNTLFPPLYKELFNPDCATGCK
# Outline: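 Multiplexed transcription-factor reporter assay: HepG2 cells transiently carrying NR-Gal4/GAL4-UAS constructs, 24 h treatment, mRNA quantified by RT-PCR plus capillary electrophoresis fluorescence; activity scored as induction over DMSO.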
# [20] = biological target: Cellular tumor antigen p53 (Homo sapiens) (UniProt P04637); experiment: ATG_p53_CIS: Attagene CIS-FACTORIAL HepG2 Assay for human p53 Transcription Factor (AID 2282994); conditions: HepG2 p53 cis-element reporter, Attagene mRNA; actives raise or lower the signal
# Chain of Cellular tumor antigen p53 (Homo sapiens) (P04637 whole entry, looked up): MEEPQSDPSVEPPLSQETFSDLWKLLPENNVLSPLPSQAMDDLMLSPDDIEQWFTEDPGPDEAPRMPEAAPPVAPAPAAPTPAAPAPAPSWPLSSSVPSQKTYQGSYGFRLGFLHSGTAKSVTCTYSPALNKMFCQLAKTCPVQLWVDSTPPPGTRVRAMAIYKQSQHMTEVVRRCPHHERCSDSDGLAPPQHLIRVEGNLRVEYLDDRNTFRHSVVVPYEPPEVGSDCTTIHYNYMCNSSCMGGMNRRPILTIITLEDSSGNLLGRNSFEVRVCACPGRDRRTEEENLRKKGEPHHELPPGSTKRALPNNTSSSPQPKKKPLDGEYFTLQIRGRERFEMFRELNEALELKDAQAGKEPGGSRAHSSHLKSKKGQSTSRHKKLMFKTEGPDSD
# Outline: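 Endogenous p53 activity read in transiently transfected HepG2 from a cis-element-driven reporter transcript after 24 h exposure. RNA reverse-transcribed, PCR-amplified, fluorescently labelled and sized by capillary electrophoresis; gain or loss fitted against DMSO baseline.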
smiles,measurement,setting,value
Cc1[nH]c(=O)n(C(C)(C)C)c(=O)c1Cl,outcome,[1],inactive
same,outcome,[2],inactive
same,outcome,[3],inactive
same,outcome,[4],inactive
same,AC50,[5],20.1 µM (active)
same,AC50,[6],24.2 µM (active)
same,outcome,[7],inactive
same,outcome,[8],inactive
same,outcome,[9],inactive
same,AC50,[10],11.7 µM (active)
same,outcome,[11],inactive
same,outcome,[12],inactive
same,outcome,[13],inactive
same,outcome,[14],inactive
same,outcome,[15],inactive
same,outcome,[16],inactive
same,outcome,[17],inactive
same,outcome,[18],inactive
ClC1C(Cl)C(Cl)C(Cl)C(Cl)C1Cl (centres undefined),outcome,[1],inactive
same,outcome,[2],inactive
same,outcome,[3],inactive
same,outcome,[4],inactive
same,AC50,[5],33.2 µM (active) and 26.2 µM (active)
same,outcome,[5],inactive
same,AC50,[6],10.1 µM (active) and 100 µM (active)
same,outcome,[6],inactive
same,outcome,[7],inactive
same,AC50,[8],28.4 µM (active)
same,outcome,[8],inactive
same,AC50,[9],30.1 µM (active)
same,outcome,[9],inactive
same,AC50,[10],32.5 µM (active)
same,outcome,[10],inactive
same,AC50,[11],28 µM (active)
same,outcome,[11],inactive
same,outcome,[12],inactive
same,AC50,[13],20.6 µM (active) and 6.26 µM (active) and 37.2 µM (active)
same,outcome,[13],inactive
same,AC50,[14],29.2 µM (active) and 28 µM (active)
same,outcome,[14],inactive
same,outcome,[15],inactive
same,AC50,[17],6.81 µM (active) and 8.7 µM (active)
same,outcome,[17],inactive
same,outcome,[19],inactive
O=[N+]([O-])c1c(Cl)c(Cl)c(Cl)c(Cl)c1Cl,outcome,[1],inactive
same,outcome,[2],inactive
same,outcome,[3],inactive
same,AC50,[4],13.8 µM (active)
same,AC50,[5],4.17 µM (active)
same,outcome,[6],inactive
same,outcome,[7],inactive
same,outcome,[8],inactive
same,AC50,[9],21.4 µM (active)
same,outcome,[10],inactive
same,outcome,[11],inactive
same,outcome,[12],inactive
same,outcome,[13],inactive
same,AC50,[14],30.1 µM (active)
same,AC50,[15],16.4 µM (active)
same,outcome,[16],inactive
same,outcome,[17],inactive
same,outcome,[19],inactive
same,outcome,[18],inactive
O=C(O)CCCOc1ccc(Cl)cc1Cl,outcome,[1],inactive
same,outcome,[2],inactive
same,outcome,[3],inactive
same,AC50,[5],63.9 µM (active)
same,outcome,[5],inactive
same,outcome,[6],inactive
same,outcome,[20],inactive
same,outcome,[7],inactive
same,outcome,[8],inactive
same,outcome,[9],inactive
same,outcome,[10],inactive
same,outcome,[11],inactive
same,outcome,[12],inactive
same,outcome,[13],inactive
same,outcome,[14],inactive
same,AC50,[15],34.5 µM (active)
same,outcome,[15],inactive
same,outcome,[16],inactive
same,outcome,[19],inactive
same,outcome,[18],inactive
Clc1ccccc1-c1nnc(-c2ccccc2Cl)nn1,outcome,[1],inactive
same,outcome,[2],inactive
same,outcome,[3],inactive
same,AC50,[5],13.6 µM (active)
same,outcome,[6],inactive
same,outcome,[7],inactive
same,outcome,[8],inactive
same,outcome,[9],inactive
same,outcome,[10],inactive
same,outcome,[11],inactive
same,outcome,[13],inactive
same,AC50,[14],11.7 µM (active)
same,AC50,[15],64.7 µM (active)
same,outcome,[16],inactive
same,outcome,[17],inactive
CC1(c2ccc(Oc3ccccc3)cc2)OC(=O)N(Nc2ccccc2)C1=O (centres undefined),outcome,[1],inactive
same,outcome,[2],inactive
same,outcome,[3],inactive
same,AC50,[5],1.61 µM (active)
same,AC50,[6],2.01 µM (active)
same,AC50,[7],29.5 µM (active)
same,AC50,[8],25.9 µM (active)
same,AC50,[9],33 µM (active)
same,AC50,[10],16.5 µM (active)
same,outcome,[11],inactive
same,outcome,[12],inactive
same,outcome,[13],inactive
same,AC50,[14],14 µM (active)
same,outcome,[15],inactive
same,outcome,[16],inactive
same,outcome,[17],inactive
